From the supplement of paper PMC8253809
Several values for one entry are separate records, joined by “and”; a condition that tells them apart may be missing. Equal values may be shown once.

Experiments:
Test in all cases: growth inhibition (% activity, log2 RLU normalised to DMSO / staurosporine); higher = more growth inhibition
Details in all cases: 33 µM
DIPGX29 = test system: DIPGX29 (H3.3 K27M diffuse intrinsic pontine glioma line)
Procedure, shortened: (§1)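 Approved drugs were tested in triplicate at a single final concentration of about 33 μM for 7 days at 37 °C, 5% CO2, on pHGG cell lines and H9-derived neural stem cells. Readout was CellTiter-Glo luminescence, log2-transformed and scaled per plate to % activity between solvent and positive control wells. The median over replicates gives the growth-inhibition value.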

DIPGX37 = test system: DIPGX37 (H3.3 K27M diffuse intrinsic pontine glioma line)
Procedure, shortened: as §1

DIPGX7 = test system: DIPGX7 (H3.3 K27M diffuse intrinsic pontine glioma line)
Procedure, shortened: as §1

DIPGX9 = test system: DIPGX9 (diffuse intrinsic pontine glioma line)
Procedure, shortened: as §1

HGGX39 = test system: HGGX39 (paediatric high-grade glioma line)
Procedure, shortened: as §1

HGGX6 = test system: HGGX6 (H3.3 G34R paediatric high-grade glioma line)
Procedure, shortened: as §1

HNSC = test system: HNSC
Procedure, shortened: as §1

SUDIPGIV = test system: SUDIPGIV (diffuse intrinsic pontine glioma line)
Procedure, shortened: as §1

SUDIPGVI = test system: SUDIPGVI (diffuse intrinsic pontine glioma line)
Procedure, shortened: as §1

SUDIPGXIII = test system: SUDIPGXIII (diffuse intrinsic pontine glioma line)
Procedure, shortened: as §1

Compound	growth inhibition (DIPGX29)	growth inhibition (DIPGX37)	growth inhibition (DIPGX7)	growth inhibition (DIPGX9)	growth inhibition (HGGX39)	growth inhibition (HGGX6)	growth inhibition (HNSC)	growth inhibition (SUDIPGIV)	growth inhibition (SUDIPGVI)	growth inhibition (SUDIPGXIII)
O=C1N=C(O)NC1(c1ccccc1)c1ccccc1	0.482% and -0.485%	2.42% and 3.19%	1.26% and 0.465%	0.659% and -0.0101%	1.57% and 1.18%	2.58% and 1.56%	0.737% and -1.81%	-0.112% and -1.42%	1.87% and 2.15%	-17.1%
CC(=O)Oc1ccccc1C(=O)Nc1ncc([N+](=O)[O-])s1	0.503%	4.15%	3.15%	1.52%	3.31%	1.98%	7.17%	3.07%	1.06%	63.6%
CCOC(=O)[C@H](CCc1ccccc1)N[C@H]1CS[C@H](c2cccs2)CN(CC(=O)O)C1=O	-2.15%	0.457%	0.303%	-0.286%	0.0238%	0.0397%	1.94%	-0.624%	-2.82%	0.0387%
c1ccc(CN(CC2=NCCN2)c2ccccc2)cc1	1.93%	1.36%	0.575%	3.38%	1.53%	0.0328%	0.623%	-2.17%	3.06%	0.969%
CC1=C(CC(=O)O)c2cc(F)ccc2/C1=C\c1ccc([S+](C)[O-])cc1 (stereo not given)	1.11%	1.67%	0.000497%	0.866%	0.763%	2.31%	-0.224%	0.82%	2.02%	0.292%
N#Cc1ccc(C(c2ccc(C#N)cc2)n2cncn2)cc1	-0.88%	0.114%	-0.157%	-0.262%	-0.621%	-0.866%	0.581%	-0.66%	1.28%	1.04%
CC(=O)NS(=O)(=O)c1ccc(NC(=O)c2ccccc2C(=O)O)cc1	-1.87%	-0.137%	-3.14%	-1.16%	-2.19%	-0.75%	-2.78%	-2.4%	-1.59%	-0.151%
CC(COc1ccccc1)N(CCCl)Cc1ccccc1 (stereo not given)	-2.73%	-0.547%	0.876%	-1.7%	-4.31%	-3.53%	41.4%	-2.44%	-7.02%	1.89%
C[C@@H]1C/C=C/C=C/C=C/C=C/[C@H](O[C@@H]2O[C@H](C)[C@@H](O)[C@H](N)[C@@H]2O)C[C@@H]2O[C@](O)(C[C@@H](O)C[C@H]3O[C@@H]3/C=C/C(=O)O1)C[C@H](O)[C@H]2C(=O)O	1.2%	2.42%	1.64%	1.2%	1.86%	0.734%	-0.468%	0.119%	3.23%	0.668%
CC(N)C12CC3CC(CC(C3)C1)C2 (stereo not given)	-0.149%	2.59%	0.357%	0.266%	1.62%	0.391%	1.01%	0.585%	-0.365%	-0.4%
CCc1cccc2c3c([nH]c12)C(CC)(CC(=O)O)OCC3 (stereo not given)	1.41%	0.479%	3.29%	0.48%	2.3%	0.44%	2.88%	-3.78%	1.87%	1.77%
Clc1ccc(C(c2ccccc2Cl)C(Cl)Cl)cc1 (stereo not given)	-1.94%	-1.47%	-1.72%	-0.6%	-0.428%	-0.0252%	-1.09%	-1.24%	-1.05%	1.43%
CCOC(=O)[C@H](CCc1ccccc1)N[C@H]1CCCN2CCC[C@@H](C(=O)O)N2C1=O	2.06%	3.84%	3.15%	2.7%	2.78%	1.01%	9.63%	0.443%	4.92%	-0.861%
O=c1oc2c(O)c(O)cc3c(=O)oc4c(O)c(O)cc1c4c23	1.91%	2.55%	2.78%	2.1%	1.54%	-1.49%	-1.26%	-0.815%	-0.974%	1.4%
COc1cc2nc(N3CCN(C(=O)C4COc5ccccc5O4)CC3)nc(N)c2cc1OC (stereo not given)	0.458%	2.32%	1.34%	0.0132%	2.47%	1.58%	-0.951%	-3.82%	1.52%	2.13%
COCCOC(=O)C1=C(C)NC(C)=C(C(=O)OC(C)C)C1c1cccc([N+](=O)[O-])c1 (stereo not given)	-0.32%	0.964%	-0.466%	0.313%	1.43%	-1.47%	2.29%	0.263%	1.28%	2.89%
C#CC1(O)CC[C@H]2[C@@H]3CCC4=CC(=O)CC[C@@H]4[C@H]3CC[C@@]21CC (stereo not given in full)	-0.0424%	0.475%	-1.66%	0.691%	0.0435%	0.889%	-0.272%	-0.687%	1.24%	1.03%

Compound	growth inhibition (DIPGX29)	growth inhibition (DIPGX37)	growth inhibition (DIPGX7)	growth inhibition (DIPGX9)	growth inhibition (HGGX39)	growth inhibition (HGGX6)	growth inhibition (HNSC)	growth inhibition (SUDIPGIV)	growth inhibition (SUDIPGVI)	growth inhibition (SUDIPGXIII)
CC(=O)[C@H]1CC[C@H]2[C@@H]3C=CC4=CC(=O)CC[C@@]4(C)[C@@H]3CC[C@]12C	-0.886%	4.22%	-0.136%	0.45%	1.86%	-2.88%	6.39%	2.11%	0.865%	-1.05%
CC(=O)SCC(Cc1ccccc1)C(=O)NCC(=O)OCc1ccccc1 (stereo not given)	1.1%	2.25%	1.03%	1.31%	1.49%	1.32%	-1.4%	-1.43%	-1.57%	-0.948%
Cn1ccnc1S	-2.03%	-0.808%	-1.31%	-0.195%	-0.799%	-0.968%	-4.2%	-2.69%	-1.6%	-8.17%
CCCC(=O)OCOC(=O)C1=C(C)NC(C)=C(C(=O)OC)C1c1cccc(Cl)c1Cl (stereo not given)	2.13%	4.21%	2.32%	2.4%	4.32%	-0.314%	31.7%	2.85%	3.35%	-0.196%
CCCC(=O)O[C@]1(C(=O)COC(C)=O)CC[C@H]2[C@@H]3C[C@H](F)C4=CC(=O)C=C[C@]4(C)[C@@]3(F)[C@@H](O)C[C@@]21C	1.5%	1.44%	-0.393%	2.91%	2.12%	0.881%	-3.23%	-4.91%	-0.161%	1.12%
OC(CNCC(O)C1CCc2cc(F)ccc2O1)C1CCc2cc(F)ccc2O1 (stereo not given)	4.79%	3.01%	2.85%	4%	4.24%	6.9%	2.72%	2.21%	-0.86%	2.62%
CN[C@@H]1[C@H](O[C@H]2[C@H](O[C@H]3[C@H](O)[C@@H](O)[C@H](N=C(N)N)[C@@H](O)[C@@H]3N=C(N)N)O[C@@H](C)[C@]2(O)C=O)O[C@@H](CO)[C@H](O)[C@H]1O	0.0944%	-5.46%	0.411%	-1.2%	0.505%	-0.72%	-0.954%	-0.137%	-0.665%	0.85%
COc1ccc(CN(CCN(C)C)c2ccccn2)cc1	-4.36%	-0.213%	-2.04%	-0.968%	2.69%	-3.48%	-2.01%	-2.03%	-1.61%	0.98%
C=C1[C@H](CO)[C@@H](O)C[C@@H]1n1cnc2c(=O)[nH]c(N)nc21	-0.461%	0.828%	-0.963%	1.66%	0.038%	2.68%	0.984%	-0.629%	0.432%	2.42%
Nc1nnc(-c2cccc(Cl)c2Cl)c(N)n1	-0.42%	-0.569%	-0.114%	-0.0846%	0.648%	0.473%	0.358%	-1.97%	0.284%	0.73%
CO[C@H]1C[C@@H]2CC[C@@H](C)[C@@](O)(O2)C(=O)C(=O)N2CCCC[C@H]2C(=O)O[C@H]([C@H](C)C[C@@H]2CC[C@@H](OCCO)[C@H](OC)C2)CC(=O)[C@H](C)/C=C(\C)[C@@H](O)[C@@H](OC)C(=O)[C@H](C)C[C@H](C)/C=C/C=C/C=C/1C	4.26%	2.47%	3.53%	14%	8.9%	7.45%	7.71%	1.16%	10.5%	1.36%
CN1CCCCC1CCN1c2ccccc2Sc2ccc([S+](C)[O-])cc21 (stereo not given)	-1.62%	1.07%	-1.12%	-0.108%	-0.329%	-0.926%	1.22%	-1.02%	-0.796%	1.03%
CC(=O)OCC(CCn1cnc2cnc(N)nc21)COC(C)=O	-2.6%	-4.6%	-0.979%	-2.76%	-5.59%	-3.73%	33.5%	-3.45%	-13%	2.17%
Nc1nc(=O)c2c([nH]1)NCC(CNc1ccc(C(=O)N[C@@H](CCC(=O)O)C(=O)O)cc1)N2C=O (stereo not given in full)	-0.552%	0.652%	-1.46%	-0.907%	-0.954%	-0.876%	0.438%	-1.59%	0.511%	-0.342%
CN1CC2c3ccccc3Oc3ccc(Cl)cc3C2C1 (stereo not given)	1.89%	-5.66%	0.982%	0.366%	5.72%	0.239%	2.74%	2.1%	-0.852%	0.618%
NC(CO)C(=O)NNCc1ccc(O)c(O)c1O (stereo not given)	-0.675%	0.574%	-0.561%	-0.46%	-0.00682%	2.73%	-2.22%	-0.604%	0.203%	-7.46%
CC(C)NCC(O)c1cc(O)cc(O)c1 (stereo not given)	-0.101%	1.67%	1.75%	1.82%	2.87%	-1.68%	27.3%	2.27%	-0.181%	-0.215%
